The values that follow come from PubChem BioAssay (NCATS).

Records with an inconclusive call do not appear. A number with no mark means an inactive call. Activity calls are given as the source filed them. Calls follow the shape of the dose curve; as a rule, active = well fitted cell-killing curve with a large enough effect; inconclusive = small, poorly fitted or top-dose-only effect, or effect the other way; inactive = no such curve, though single readings can be large or run the other way.
Potency is read from the fitted curve at half-maximal effect.

A short description of this assay: Quantitative High-Throughput drug screen in 47 multiple myeloma cell lines against the NCATS MIPE library collection: JIM1_ECACC cell viability assay (AID 1918964). The settings on record: JIM1 myeloma viability, CellTiter-Glo ATP luminescence, 48 h; series mostly up to 45.8 µM; viability (% of DMSO): at the top concentration. The text has this:
PI: Beverly A. Mock Ph.D.
Laboratory of Cancer Biology and Genetics,
Center for Cancer Research, National Cancer Institute,
National Institute of Health, Bethesda, Maryland
Drug resistance and disease progression are common in multiple myeloma (MM) patients, underscoring the need for new therapeutic combinations. […] We hypothesized that effective combinations would reduce MYC expression and enhance p16 activity. […] These preclinical data identify potentially useful drug combinations for evaluation in drug-resistant MM and reveal potential mechanisms of combined drug sensitivity.
Described herein is the primary MIPE qHTS used to cherrypick compounds. Validated compounds were then further tested for potential synergistic activiy.
[1] Peat TJ, Gaikwad SM, Dubois W, Gyabaah-Kessie N, Zhang S, Gorjifard S, Phyo Z, Andres M, Hughitt VK, Simpson RM, Miller MA, Girvin AT, Taylor A, Williams D, D'Antonio N, Zhang Y, Rajagopalan A, Flietner E, Wilson K, Zhang X, Shinn P, Klumpp-Thomas C, McKnight C, Itkin Z, Chen L, Kazandijian D, Zhang J, Michalowski AM, Simmons JK, Keats J, Thomas CJ, Mock BA. Drug combinations identified by high-throughput screening promote cell cycle transition and upregulate Smad pathways in myeloma. Cancer Lett. 2023 Aug 1;568:216284. doi: 10.1016/j.canlet.2023.216284. Epub 2023 Jun 24. PMID: 37356470; PMCID: PMC10408729.
SEQUENCE No. (e.g., 1, 2, 3, etc.); […] (e.g., Cells, Incubation, Reagent, etc.); VALUE and DESCRIPTION.
1; Cells; 5 uL; white, solid bottom 1536-well Greiner assay plate.
2; Compounds; 23 nL; Kalypsis pin tool (Wako USA) equipped with a 1536-well pin head to transfer to the assay plates.
3; Incubation; 48 hours; 37C incubation.
4; Reagent;5uL; CellTiter Glo (Promega).
5; Detector; 425V; Luminescence; Viewlux PerkinElmer.
NOTES (numbers refer to Sequence numbers above)
1. The cell-based screening methods employed in this study were like those previously published. Briefly, the corresponding myeloma cell lines were screened in 1,536-well plates with 500 cells, 5-uL per well for inhibition of cell viability (assessed by measuring ATP levels with CellTiterGlo).
2. NCATS MIPE 4.0 library of approved and investigational drugs were added using the Kalypsis pin tool. Wells treated with DMSO only for 100% viability and media only wells for 0% viability were used as controls.
3. The assay plates were covered and incubated for 48 hours in a 37C, 5% CO2 incubator with controlled humidity.
4. After 48 hours, CellTilter-GloTM luminescent substrate mix (Promega) reagent was added to the assay plate and plates we incubated for 5 min at room temperature.
5. Signal was measured as median relative luminescence units on a ViewLux (PerkinElmer) multiplate reader.
[1] Heske CM, Davis MI, Baumgart JT, Wilson K, Gormally MV, Chen L, Zhang X, Ceribelli M, Duveau DY, Guha R, Ferrer M, Arnaldez FI, Ji J, Tran HL, Zhang Y, Mendoza A, Helman LJ, Thomas CJ. Matrix Screen Identifies Synergistic Combination of PARP Inhibitors and Nicotinamide Phosphoribosyltransferase (NAMPT) Inhibitors in Ewing Sarcoma. Clin Cancer Res. 2017 Dec 1;23(23):7301-7311. doi: 10.1158/1078-0432.CCR-17-1121. Epub 2017 Sep 12. PMID: 28899971; PMCID: PMC6636827.
For `Cn1nnc2c(C(N)=O)ncn2c1=O`, the “viability (% of DMSO)” value was 106%.
On the same count and under the same terms, under `NC(=O)c1cccnc1` stands 133%; under `CCn1cc(C(=O)O)c(=O)c2cc(F)c(N3CCNCC3)cc21`, 110%.
Take `Nc1nc(F)nc2c1ncn2[C@@H]1O[C@H](CO)[C@@H](O)[C@@H]1O`: the Potency is 0.0935 µM (active).
As to `CC[C@H](NC(C)C)[C@H](O)c1ccc(O)c2[nH]c(=O)ccc12`, the “viability (% of DMSO)” value is 138%.
Take `CCOC(=O)[C@H](CCc1ccccc1)N[C@H]1CCc2ccccc2N(CC(=O)O)C1=O`: the Potency was 9.35 µM (active).
Consider `COc1cc([C@@H]2c3cc4c(cc3[C@H](O)[C@H]3COC(=O)[C@H]23)OCO4)cc(OC)c1OC`, for which the “viability (% of DMSO)” value was 22.6%.
For `CNS(=O)(=O)Cc1ccc2[nH]cc(CCN(C)C)c2c1`, the “viability (% of DMSO)” value was 115%.
Regarding `CCc1cc(C(N)=S)ccn1`, the “viability (% of DMSO)” value was 118%.
Same read-out and setting: under `O=NN(CCCl)C(=O)NC1CCCCC1` stands 101%; under `CCN1CCCC1CNC(=O)c1cc(S(N)(=O)=O)ccc1OC` (stereo not given), 124%.
For the compound `COC(=O)Nc1nc2ccc(Sc3ccccc3)cc2[nH]1`, the Potency is 0.833 µM (active).
With `COc1ccc2c(c1)c(CC(=O)OCC(=O)O)c(C)n2C(=O)c1ccc(Cl)cc1`, the “viability (% of DMSO)” value was 97.7%.
As for `O=C(O)c1cn(C2CC2)c2cc(N3CCNCC3)c(F)cc2c1=O`, the “viability (% of DMSO)” value was 91.8%.
Still for that read-out and setting: next, `C[C@@H]1CN(c2c(F)c(N)c3c(=O)c(C(=O)O)cn(C4CC4)c3c2F)C[C@H](C)N1`: 152% [at 23.2 µM].
Turning to `CCCc1nc(C)c2c(=O)[nH]c(-c3cc(S(=O)(=O)N4CCN(CC)CC4)ccc3OCC)nn12`, the Potency is 5.26 µM (active).
Regarding `Oc1c(Cl)cc(Cl)c2cccnc12`, the Potency was 8.33 µM (active).
Still for that read-out and setting: next, `COc1ccc2cc3[n+](cc2c1OC)CCc1cc2c(cc1-3)OCO2`: 16.6 µM (active).
Take `CCC(C)(C)c1ccc(CC(C)CN2C[C@@H](C)O[C@@H](C)C2)cc1` (stereo not given in full): the “viability (% of DMSO)” value is 70.7%.
Turning to `C[C@@H]1C[C@H]2[C@@H]3CCC4=CC(=O)C=C[C@]4(C)[C@@]3(Cl)[C@@H](O)C[C@]2(C)[C@@]1(OC(=O)c1ccco1)C(=O)CCl`, the Potency is 7.43 µM (active).
For `Nc1[nH]c(=O)ncc1F`, the “viability (% of DMSO)” value was 77.6%.
Still for that read-out and setting: under `COC(c1ccccc1)(c1ccccc1)[C@H](Oc1nc(C)cc(C)n1)C(=O)O` stands 125%; under `CC1=NN(c2ccccc2)C(=O)C1`, 116%; under `CC1(C)[C@H](C(=O)O)N2C(=O)C[C@H]2S1(=O)=O`, 144%.
For `CCOC(=O)[C@H](CCc1ccccc1)N[C@H]1CS[C@H](c2cccs2)CN(CC(=O)O)C1=O`, the Potency is 1.32 µM (active).
In the case of `C[C@@H](CN1CC(=O)NC(=O)C1)N1CC(=O)NC(=O)C1`, the “viability (% of DMSO)” value was 88.9%.
Still for that read-out and setting: next, `Cc1cc(NS(=O)(=O)c2ccc(N)cc2)no1`: 100%.
For `O=c1cc(O)c(Cl)c[nH]1`, the Potency is 6.62 µM (active).
As to `CCC(=O)O[C@]1(C(=O)SCF)[C@H](C)C[C@H]2[C@@H]3C[C@H](F)C4=CC(=O)C=C[C@]4(C)[C@@]3(F)[C@@H](O)C[C@@]21C`, the “viability (% of DMSO)” value was 94.4%.
Still for that read-out and setting: under `CC(C)C1CCC(C(=O)N[C@H](Cc2ccccc2)C(=O)O)CC1` (stereo not given in full) stands 83.2%; under `NC(=O)N1c2ccccc2CC(=O)c2ccccc21`, 134%.
For `O=C(O)c1ccc(-n2nc(-c3ccccc3O)nc2-c2ccccc2O)cc1`, the Potency was 18.7 µM (active).
On to `CCCc1cc(C(N)=S)ccn1`, for which the “viability (% of DMSO)” value is 111%.
On the same count and under the same terms, next, `Cn1c(=O)c2c(ncn2CC(O)CO)n(C)c1=O` (stereo not given): 102%.
Still for that read-out and setting: under `Cc1oc(=O)oc1CN1CCN(c2cc3c(cc2F)c(=O)c(C(=O)O)c2n3C(C)S2)CC1` (stereo not given) stands 102%.
As to `CC(C)(C)C(=O)OCOP(=O)(COCCn1cnc2c(N)ncnc21)OCOC(=O)C(C)(C)C`, the Potency is 2.64 µM (active).
The same measure, in the same setting: under `CC(=O)Oc1ccccc1C(=O)Nc1ncc([N+](=O)[O-])s1` stands 27 µM (active).
On to `NNC(=O)c1ccncc1`, for which the “viability (% of DMSO)” value is 112%.
Regarding `COc1cc(NCc2ccc3nc(N)nc(N)c3c2C)cc(OC)c1OC`, the Potency is 2.96 µM (active).
Turning to `NS(=O)(=O)c1cc2c(cc1Cl)NC(C(Cl)Cl)NS2(=O)=O` (stereo not given), the “viability (% of DMSO)” value was 117%.
